A selection: hits, their analogues and other compounds. The true share with any hit is near 3.5%.
GPR151 activ: activates the human receptor GPR151; 1% of 650,000 active; Q8TDV0; AID 1508602; activation, % at 11.2 µM; PathHunter beta-arrestin GPR151 cells, luminescence; in the data active = activation above about 4.9%;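 note: 0% = median of compound wells and 100% = cells with positive control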
Target sequence (Q8TDV0 whole entry, looked up): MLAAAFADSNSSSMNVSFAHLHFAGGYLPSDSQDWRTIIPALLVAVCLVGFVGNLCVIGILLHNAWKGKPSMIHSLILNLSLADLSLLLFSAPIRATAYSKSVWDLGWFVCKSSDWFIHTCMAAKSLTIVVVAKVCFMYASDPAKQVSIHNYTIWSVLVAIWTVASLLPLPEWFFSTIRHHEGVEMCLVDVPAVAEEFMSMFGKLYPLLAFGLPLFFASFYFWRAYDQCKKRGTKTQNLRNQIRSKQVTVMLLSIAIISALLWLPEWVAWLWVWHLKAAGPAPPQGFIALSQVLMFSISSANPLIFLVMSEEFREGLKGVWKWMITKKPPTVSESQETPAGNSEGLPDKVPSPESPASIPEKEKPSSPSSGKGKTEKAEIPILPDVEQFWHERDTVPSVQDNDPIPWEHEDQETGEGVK
FBW7 activator: activators of human E3 ligase FBW7; Q969H0; AlphaScreen FBW7–phospho-cyclin E peptide binding, activator screen; 0.13% of 650,000 active; AID 1259310; normalized activity (activation), % at 26.1 µM; in the data active = normalized activity above about 1.9%;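 note: purified mutant Fbw7 with reduced substrate affinity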
TEAD-YAP block: TEAD-YAP interaction inhibition; HEK-TIYL cells, TEAD-Gal4/YAP UAS-luciferase luminescence; inhibition, % at 9.12 µM; 1.4% of 640,000 active; AID 1259422; in the data active = inhibition above about 32%;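 note: 0% = median of test compound wells and 100% = reference inhibitor wells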
MITF primary: blocks human microphthalmia-associated transcription factor; O75030; AlphaScreen MITF homodimerization, bead proximity signal; inhibition, % at 2.6 µM; 0.91% of 650,000 active; AID 1259374; in the data active = inhibition above about 50%;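 note: 0% = vehicle wells with protein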
Numbers without * were called inactive; ! = repeats disagree.

SMILES | GPR151 activ | FBW7 activator | TEAD-YAP block | MITF primary
CC1(C)CC(=O)C([N+](=O)[O-])=C(NCc2ccccc2)C1 | 0 | 0 | 2 | 1
COc1ccc(S(=O)(=O)NCCO)cc1 | -1 | 0 | -10 | -1
COc1ccc(Cl)c2sc(NC(=O)c3ccco3)nc12 | 3 | 2.1* | 4 | 0
Nc1nonc1-c1nc2ccccc2n1CC(=O)Nc1ccccc1F | 1 | 0 | 54* | 1
C=C(C)c1cccc(C(C)(C)NC(=O)Nc2ccc3c(c2)oc2ccccc23)c1 | 1 | 0 | -8 | 7
CCn1c2ccccc2c2cc(NC(=O)C3CC3)ccc21 | -1 | 1 | 0 | 10
O=CN1CCN(Cc2coc3c(Cl)cc(Cl)cc3c2=O)CC1 | 0 | 0 | 5 | 33
CCOC(=O)c1c(-c2ccc(OC)cc2)csc1NC(=O)CSc1ncn[nH]1 | 3 | 0 | 35* | 4
COc1ccc(C2C=C(c3ccc(C)cc3)Nc3ncnn32)cc1OC (stereo unspecified) | 0 | 0 | 54* | 11
O=C(CCCn1c(SCc2cccc(F)c2)nc2ccccc2c1=O)NCc1ccco1 | -1 | 0 | -16 | -5
CCOC(=O)CC(=O)CSc1nc2c(sc(=S)n2-c2ccc(C(=O)OCC)cc2)c2nc3ccccc3n12 | -1 | 0 | 13 | 6
CCC(C)NC(=O)CCC(=O)n1ncc2cc(C)ccc21 (stereo unspecified) | -1 | 0 | 0 | 17
CCc1ccc(CN2CCN(C(=O)c3ccc(F)cc3)CC2)cc1 | 0 | 0 | 37* | 47
O=C(CSc1nc2ccsc2c(=O)n1-c1ccc(F)cc1)Nc1ccccc1Cl | 0 | 1 | 33* | 9
COCCNc1ccc2ncc(-c3ccc(O)c(OC)c3)n2n1 | 1 | 0 | 55* | -2
CC1(C)Cc2c(c(-c3ccccc3)nc3oc(C(=O)c4ccccc4)c(N)c23)CO1 | 0 | 0 | -4 | 4
COc1ccc(-c2cc(Nc3cc(OC)c(OC)c(OC)c3)nc(N)n2)cc1 | 2 | 0 | 41* | -17
CCCN(C(=O)c1ccc(Cl)cc1)c1c(C)n(C)n(-c2ccccc2)c1=O | -1 | 3.2* | -6 | 3
COc1ccc(-n2ncc3c(=O)[nH]cnc32)cc1 | -1 | 1 | -2 | 12
CNC(=O)c1ccccc1Nc1cc(Nc2ccc3[nH]c(=O)oc3c2)ncc1C(F)(F)F | 1 | 0 | 33* | 11
O=C(O)c1ccc2c(c1)C1C=CCC1C(C(=O)O)N2 (stereo unspecified) | 0 | -1 | 5 | 25
COc1ccccc1CC(=O)Nc1cc(OC)c(OC)cc1C(=O)O | 0 | 1 | 12 | 20
Nc1nc2ccc(Cc3ccc4nc(N)sc4c3)cc2s1 | -1 | 0 | 41* | 10
COc1ccc(C2=NN(C(=O)c3cc(OC)c(OC)c(OC)c3)C(c3ccccc3F)C2)cc1OC (stereo unspecified) | 0 | 0 | 42* | 8
COc1cccc(/C=N/NC(=O)Cn2c3ccccc3c(=O)c3ccccc32)c1O | -1 | 0 | 50* | 21
SMILES | GPR151 activ | FBW7 activator | TEAD-YAP block | MITF primary
COCc1ccc(CN2CCCC(CNC(=O)c3ccc(-c4ccccc4)cc3)C2)o1 (stereo unspecified) | -1 | 0 | 2 | -2
N/C(=N\OC(=O)Cc1ccc(Cl)cc1)c1ccc([N+](=O)[O-])cc1 | 1 | 0 | 4 | -9
Cc1ccc(C)c(NC(=O)Nc2ccc(Nc3nc(C)cc(N4CCOCC4)n3)cc2)c1 | -1 | 0 | -19 | 10
Nc1nc2ccc(Cc3nc4ccccc4o3)cc2s1 | 1 | 0 | -54 | -17
COc1cc(C2C(C(=O)OCc3ccccc3)=C(C)Nc3nnnn32)ccc1O (stereo unspecified) | 0 | 0 | -5 | 14
O=C(Nc1sc2c(c1C(=O)O)CCCCC2)c1ccccc1 | -9 | 0 | 46* | 14
COc1cccc(C(=O)Nn2c(-c3ccc(C(C)(C)C)cc3)nc3ccccc3c2=O)c1 | 1 | 0 | 42* | 7
O=C(CNC(=O)C12CC3CC(CC(C3)C1)C2)N1CCOCC1 | -1 | 0 | -1 | 1
c1cc(-n2cnc(N3CCOCC3)n2)ccc1Nc1ncc2cc(-c3cn[nH]c3)ccc2n1 | -2 | 1 | -6 | 40
CC(=O)NC(c1ccco1)c1cc([N+](=O)[O-])c2cccnc2c1O (stereo unspecified) | -1 | 0 | -2 | 55*
FC(F)(F)c1cccc(-c2cnc3ccc(NCCCN4CCOCC4)nn23)c1 | 0 | 1.9* | 16 | 7
CCOc1ccc2nc(-c3ccc(N)cc3)sc2c1 | -1 | 0 | 35* | 5
Cc1ccc(NC(=O)COc2ccc(Cl)cc2Cl)nc1 | -3 | 1 | 70* | 4
COc1ccc(N2C(N)=C(C#N)C(c3ccsc3)C3=C2CCCC3=O)cc1 (stereo unspecified) | 1 | 0 | 45* | 10
O=C1c2ccccc2-c2onc3c(N4CCOCC4)cc(NCCN4CCCC4)c1c23 | -1 | 0 | -42 | 61*
COc1ccc(NC(=O)C(=O)N/N=C/c2ccc(C(=O)O)cc2)c(OC)c1 | -1 | 0 | 2 | 9
COC(=O)c1ccc(Nc2cc(C)nc3ccc(Cl)cc23)cc1 | 1 | 0 | 49* | 13
CCOc1ccc(Nc2nc(C3(C)CC(CC(C)C)C(=O)O3)cs2)cc1 (stereo unspecified) | 0 | 0 | 7 | 7
c1cncc(CNc2nc(NCCN3CCOCC3)c3ncn(-c4ccsc4)c3n2)c1 | -1 | 0 | -1 | -10
COc1cc(Nc2nc(NCCN3CCOCC3)nc3c2ncn3-c2ccsc2)cc(OC)c1OC | -1 | 0 | 6 | 2
COc1ccc(-c2c(C)nn3c(N4CCN(C)CC4)c(C)c(C)nc23)cc1 | 1 | 0 | 9 | 4
O=C(CSc1nc2ccsc2c(=O)n1-c1ccc(Br)cc1)N1CCCC1 | 0 | 0 | 0 | 11
CC(=O)Nc1ccc(Nc2nc(-c3cccc(N)c3)nc3c2ncn3C(C)C)cc1 | -1 | 0 | 38* | 11
CC1(C)CC(OC(=O)CCN2CCCCC2)CC(C)(C)N1 | 2 | 0 | -5 | -4
CCOC(=O)c1c(NC(=O)COc2cccc(C)c2C)sc2c1CCC2 | -2 | 0 | -15 | -17
SMILES | GPR151 activ | FBW7 activator | TEAD-YAP block | MITF primary
NC1=NN(c2ccccc2)C(=O)C1 | 0 | 0 | 6 | 0
O=C(NNC(=S)Nc1ccccc1C(F)(F)F)c1ccc(Br)o1 | -2 | 0 | -32 | -21
CCCc1c(C(=O)N2CCOCC2)cnn1-c1nc(C)c(C)c(=O)[nH]1 | -1 | 0 | 1 | -1
O=C(Nc1nc(-c2cccs2)cs1)c1ccncc1 | -1 | 0 | 35* | 12
Cc1cccc(C(=O)Nc2snc(Cl)c2C#N)c1 | 0 | 0 | 39* | 0
Fc1cccc(-c2cnn3c(NCCc4cccnc4)ccnc23)c1 | 4 | 0 | 17 | 7
COc1ccccc1CNc1ncnc2sc(C)c(C)c12 | 1 | 0 | 2 | -1
Cc1ccc(-n2c(SCC(=O)Nc3ccccc3)nc(O)c(Cc3ccccc3)c2=O)cc1 | 0 | 0 | -4 | -8

From PubChem BioAssay
